Cruzain Triton – blocks cruzain activity in presence of Triton detergent; P25779; purified cruzain, Z-FR-AMC fluorescence, 0.01% Triton; Potency, µM, for inactives: max response, negative = inhibition, usual class: inhibitors; actives 0.43% (n = 200,000); AID 1478;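 note: plate controls were neutral wells for no effect and buffer without enzyme for full effect; nearly all actives have a fitted effect of over 40% in size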
Target sequence (P25779 123-467 limits assumed): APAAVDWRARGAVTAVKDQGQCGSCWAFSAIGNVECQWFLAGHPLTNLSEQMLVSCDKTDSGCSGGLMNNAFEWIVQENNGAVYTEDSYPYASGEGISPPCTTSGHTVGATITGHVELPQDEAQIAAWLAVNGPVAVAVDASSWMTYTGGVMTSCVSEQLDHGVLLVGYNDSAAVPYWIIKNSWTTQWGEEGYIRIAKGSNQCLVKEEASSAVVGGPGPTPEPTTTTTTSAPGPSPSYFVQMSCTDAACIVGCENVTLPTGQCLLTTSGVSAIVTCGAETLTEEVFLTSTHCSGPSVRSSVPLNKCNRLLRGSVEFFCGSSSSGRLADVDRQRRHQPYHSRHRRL
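15 min RT preincubation of 1.5 nM cruzain with compound, then 2 uM Z-FR-AMC added; kinetic AMC fluorescence, 60 s delta. Triton X-100 0.01%, pH 5.5.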
Cruzain inh noDet – inhibitors of Trypanosoma cruzi cruzain without detergent; Potency, µM, without a hit: max response, negative = inhibition, hits mostly inhibitors; actives 2.3% (n = 200,000); purified cruzain, Z-FR-AMC fluorescence, no detergent;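 note: plate controls were enzyme without inhibitor for no effect and buffer without enzyme for full effect; nearly all actives have a fitted effect of over 40% in size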
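Purified cruzain at 1.5 nM, pre-incubated 15 min with compound at room temperature in 100 mM sodium acetate pH 5.5, 5 mM DTT, 0.00005% Triton X-100. Reaction started with 2 uM Z-FR-AMC; AMC fluorescence increase over 60 s gives rate.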
* = called active by the depositor; u = inconclusive. Rows were chosen to be rich in hits. Some 2.4% of all compounds tested hit in one or more screens of this group. Calls come from the whole dose curve; as a rule, active = well fitted curve in the direction sought with a large enough effect; inconclusive = small, poorly fitted or top-dose-only effect, or another doubt; inactive = no such curve, though single readings can be large; an effect the other way counts as inactive or inconclusive. Potency is the fitted concentration of half-maximal effect.

SMILES	Cruzain Triton	Cruzain inh noDet
COc1ccc(OCC(=O)Nc2ccc(C(=O)OCc3cc(=O)n4nc(C)sc4n3)cc2)cc1	-1%	13%
O=C(Cc1ccccc1)N(Cc1cccnc1)c1nc2c(F)cc(F)cc2s1	-6%	u
N#CCCCS(=O)(=O)c1nnnn1C1CCCCC1	1%	1%
OC[C@@H]1[C@@H](c2ccccc2)C(c2ccccc2)=NN1c1ccccc1	0%	28µM*
COc1ccccc1/C=C/c1nc(C#N)c(N2CCCCC2)o1	-25%	-1%
CC(C)(C)OC(=O)NCCCCC1=CC2=CC(=O)C(C)(OC(=O)C3CCCC3)C(=O)C2=CO1 (stereo not drawn)	3%	2%
O=C(Nc1ncc(Cc2cccc(C(F)(F)F)c2)s1)c1ccc(-c2cccc([N+](=O)[O-])c2)o1	-4%	10µM*
COc1ccc2cc(CN(CCc3ccccc3)Cc3nnnn3Cc3ccco3)c(=O)[nH]c2c1	-12%	14%
O=C(Nc1ccc(N2CCCC2)c(Cl)c1)c1ccc(Br)o1	-14%	10µM*
CN(C)c1ccc(N=Nc2ccccc2)cc1	-8%	-13%
CC(C)c1cccc(C(C)C)c1NC(=O)c1ccc(OCC(=O)NCc2ccccc2)cc1	0%	7.9µM*
COc1ccc(CCNC(=O)C(C)n2nc(C)c3sc4ccccc4c3c2=O)cc1OC (stereo not drawn)	-5%	32µM*
CSc1nnc2c(n1)OC=Nc1ccccc1-2	-6%	-7%
Cc1ccc(Cn2cc(/C=C(/C#N)C(=O)Nc3cccc(Cl)c3)c3ccccc32)cc1	-3%	7.9µM*
COc1ccc(NC(=O)CSc2nc3c(c(=O)n2-c2ccccc2OC)SCC3)cc1	-3%	-8%
CC(C)C(=O)NC1CC(=O)N(c2ccc3c(c2)OCCO3)C1 (stereo not drawn)	0%	7%
COc1ccc(NC(=O)C(NC(=O)/C=C\c2ccc3c(c2)OCO3)c2ccc(OC)cc2)cc1 (stereo not drawn)	-4%	u
COc1ccc(-c2cc(C(=O)Oc3cccc(C)c3)c3ccccc3n2)cc1	-8%	u
Cc1cc(N2C(=O)C(O)=C(C(=O)c3ccc(C)o3)C2c2cccs2)no1 (stereo not drawn)	3%	-8%
Cc1nc(-c2cccc(S(=O)(=O)N3CCCCCC3)c2)cs1	-9%	-12%
Cc1ccc(C)c(N2CCN(C(=O)c3cc(C)nc4c3c(C)nn4-c3ccccc3)CC2)c1	-5%	8%
COc1ccc(CNc2ncncc2-c2ccccc2Cl)c(OC)c1	0%	6%
CC(C)Oc1ccc(Br)cc1/C=N\NC(N)=S	0.25µM*	0.032µM*
CCc1ccccc1Nc1nn2c(=O)c3ccc(C(=O)NCc4ccccc4OC)cc3nc2s1	-4%	13µM*
COc1cccc(/C=C/c2nc(C#N)c(N3CCC(C(N)=O)CC3)o2)c1	28µM*	u
SMILES	Cruzain Triton	Cruzain inh noDet
COc1ccccc1N1CCN(C(=O)CSc2nc3ccccc3nc2Cc2ccc(F)cc2)CC1	4%	0%
O=C(Nc1c(C(=O)c2ccccc2)oc2ccccc12)c1cc(-c2ccccc2O)n[nH]1	-4%	13µM*
Cc1onc(-c2c(F)cccc2Cl)c1C(=O)Nc1sc2c(c1C(N)=O)CCC2	-15%	u
O=C(C1CCC(Cn2c(=O)c3sccc3n(Cc3cccc(F)c3)c2=O)CC1)N1CCOCC1 (stereo not drawn)	-6%	u
COc1ccc(-c2nnc3sc(-c4ccccn4)nn23)cc1	2%	-9%
COc1ccc2nc(NC(=O)C3CCN(S(=O)(=O)c4cccs4)CC3)sc2c1	-1%	u
Cc1[nH]n(-c2ncc(-c3ccc(Cl)cc3)s2)c(=O)c1C(c1ccc(Cl)cc1)C(C#N)C#N (stereo not drawn)	u	3.2µM*
CC1=C(C(=O)Nc2ccc(C)cc2C)C(c2ccc(O)cc2)n2nnnc2N1 (stereo not drawn)	-5%	-5%
COc1ccc(/C=N/NC(=O)c2cccc(Br)c2)cc1Cn1cc(Cl)cn1	-2%	u
CNC1=C(Cl)C(=O)c2ccncc2C1=O	-4%	-10%
COc1cccc(-c2csc(-c3c(N)c(C(=O)c4ccccc4)n4ccccc34)n2)c1	-3%	7.9µM*
Cc1nc(-c2ccc(S(=O)(=O)N3CCCCCC3)cc2)cs1	-2%	-12%
CCOC(=O)c1c(NC(=O)CSc2ncnc3ccccc23)sc(C(C)=O)c1C	-3%	u
COC(=O)c1c(NC(=S)Nc2ccc(CC(=O)O)cc2)sc(C)c1C	-11%	8%
Cc1cccc(NC(=O)CSc2nc3ccc(NC(=O)c4ccccc4)cc3s2)c1	-2%	-27%
Cc1ccc(CCC(=O)Nc2ncc(Cc3cccc(Cl)c3Cl)s2)o1	1%	13µM*
COC(=O)c1cc2oc3ccccc3c2n1Cc1nc(-c2ccc(Cl)cc2)oc1C	0%	4%
COc1ccc(S(=O)(=O)c2c(Nc3ccc(F)cc3)sc(C(=O)c3ccc(C)cc3C)c2N)cc1	-1%	5µM*
COc1ccc2c(c1)c1c(c(=O)n(Cc3ccccc3)c(=O)n1CC(=O)Nc1ccccc1OC)n2C	-1%	1%
Cc1cc(S(=O)(=O)Nc2ccc(C(=O)O)cc2)c(C)c(S(=O)(=O)c2ccc(Cl)cc2)c1	-7%	3%
COc1ccc(-c2nnn(CC(=O)c3c[nH]c4ccccc34)n2)cc1OC	1%	0%
CCCOc1ccc(-c2nn(-c3ccccc3)cc2/C=C2\SC(=S)N(C3CCS(=O)(=O)C3)C2=O)cc1 (stereo not drawn)	2%	4µM*
COc1ccc(OC)c(NC(=O)c2cnc(N3CCCCC3)c3ccccc23)c1	-6%	-7%
O=C1N=C(N2CCN(c3ccccc3)CC2)SC1Cc1ccccc1 (stereo not drawn)	-26%	-7%
COCC(=O)N1CCC2(CC1)CCN(C(c1ccccc1)c1ccccc1)CC2	3%	-3%
SMILES	Cruzain Triton	Cruzain inh noDet
CC(C)COC(=O)c1ccccc1C(=O)OCC(C)C	1%	-1%
C/C(=N\NC(=O)CNC(=O)C(c1ccccc1)c1ccccc1)c1ccc(C(C)(C)C)cc1	1%	u
Cc1ccc(NC(=S)NCc2ccc3[nH]c4c(c3c2)CCCC4)cc1	-12%	32µM*
O=C(/C(=N\Nc1ccc([N+](=O)[O-])cc1)Sc1nnnn1-c1ccccc1)c1ccccc1	-8%	u
COCCn1c(=N)c(C(=O)NC2CCCC2)cc2c(=O)n3cc(C)ccc3nc21	0%	2%
COc1ccc(NC(=O)C(C)n2nnc3sc(-c4ccccc4)cc3c2=O)cc1Cl (stereo not drawn)	-12%	25µM*
COc1cc(Cl)c(C)cc1NC(=O)C1CCCN(c2ncnc3onc(-c4ccc(F)cc4)c23)C1 (stereo not drawn)	-5%	12%
CCCCOC(=O)/C(C#N)=C\c1ccc(-c2ccc(Cl)cc2)o1	2%	0%
O=C(CCC(=O)OCC(=O)c1ccc(Cl)cc1)NC1CCCCC1	-7%	-8%

Source: PubChem BioAssay (National Center for Advancing Translational Sciences (NCATS))
